# Experimental data published in the supplement of paper PMC6555819.
# What was measured:
# Test in all cases: PBM binding z-score (relative to random genomic background probes); higher = stronger binding; sequences stand for … in GC…GCGATTGACAGCGTAGAATGAAGG
# [1] = system: FXR:RXRa (NR concentration 270 nM, RXRa partner concentration 90 nM)
# Method in brief: (§1)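 Probes were double-stranded and carried 34-nt variable regions with direct-repeat seeds, single-nucleotide variants, half-site ablations and random human genomic background sequences, printed on custom Agilent 4×180K protein-binding microarrays. Arrays were incubated 1 h with ligand-free nuclear receptor dimers in PBS pH 7.4, 2% milk, 0.02% Triton X-100, 1 mM DTT, 0.2 mg/mL BSA and 0.4 mg/ml salmon testes DNA. Antibodies against each partner (one per run) detected binding, and scanned fluorescence was regression-normalized. Binding z-scores use the random background probes as reference.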
# [2] = system: LXRa:RXRa (NR concentration 270 nM, RXRa partner concentration 90 nM)
# Method in brief: as §1
# [3] = system: LXRa homodimer (NR concentration 270 nM)
# Method in brief: as §1
# [4] = system: LXRb:RXRa (NR concentration 270 nM, RXRa partner concentration 90 nM)
# Method in brief: as §1
# [5] = system: LXRb homodimer (NR concentration 270 nM)
# Method in brief: as §1
# [6] = system: PPARa:RXRa (NR concentration 270 nM, RXRa partner concentration 90 nM)
# Method in brief: as §1
# [7] = system: PPARg:RXRa (NR concentration 180 nM, RXRa partner concentration 90 nM)
# Method in brief: as §1
# [8] = system: PPARg:RXRa 270nM:90nM, anti-RXR (NR concentration 270 nM, RXRa partner concentration 90 nM)
# Method in brief: as §1
# [9] = system: PPARg:RXRa 30nM:10nM, anti-RXR (NR concentration 30 nM, RXRa partner concentration 10 nM)
# Method in brief: as §1
# [10] = system: PPARg:RXRa 90nM:30nM, anti-RXR (NR concentration 90 nM, RXRa partner concentration 30 nM)
# Method in brief: as §1
Sequence,PBM binding z-score [1],PBM binding z-score [2],PBM binding z-score [3],PBM binding z-score [4],PBM binding z-score [5],PBM binding z-score [6],PBM binding z-score [7],PBM binding z-score [8],PBM binding z-score [9],PBM binding z-score [10]
CGTCCAAGTTCAATGCTAGGTCAGTGAAAGCATT,3.05,3.56,2.36,1.92,0.297,2.42,-0.0137,0.79,-0.404,0.397
CGTCCAAGGTCCAAGGTCAGTGAAGAGATGACGG,1.55,1.08,0.179,1.1,-0.433,2.37,1.65,2.35,0.473,1.66
ACAGACAGGTGAGTGAAGGTAATTCAGCTGGACG,0.214,0.102,-0.0483,-0.196,-0.576,-0.0438,0.499,0.152,-0.212,-0.193
CCTCGGAGGACAAAAGGAGGTCAGAGCTGCCAGA,1.18,2.12,1.26,1.34,-0.602,2.71,0.706,1.21,-0.33,0.651
AGAACGAGGGTAATGAGTTGATAGCACGGGTGGC,-0.398,-0.272,-0.536,-0.672,-0.615,0.387,1.08,0.119,0.202,0.182
ATCTCTAGGTAACCAAGCTCAGTGAATGCCGAAC,0.0567,-0.156,-0.0842,-0.416,0.643,0.0797,0.181,0.28,-0.0374,0.235
ATATGTAGCTTAGCTGGGGTCATTCAGACTAGGC,3.34,3.44,1.49,4.21,0.639,4.15,1.15,2.3,0.587,1.59
TCTTGTAGATCAACAGCAGGTTAAGAAAGATCGA,0.263,0.476,-0.0928,0.569,-0.319,0.609,-0.21,1.17,2.61,1.7
TCGAGTAGGTTAGGGGCATTCAGAATGGCGTCGA,0.42,0.257,-0.31,0.672,-0.239,1.39,0.676,1.98,1.13,1.76
CCTACTGGGCCATTCAGAGGTAATTGATCATATG,-0.331,-0.32,-0.381,-0.312,-0.992,0.524,0.262,0.25,-0.481,-0.189
CGTCAAAGTTCAACTAAGGAAACGTAAAGCACGC,7.38,6.47,3.78,4.2,2.11,5.18,5.11,5.68,2.56,4.69
ACTAGGAGGCCAAGTTTGGGTCACTCAAACAAAG,0.516,0.308,-0.0463,0.967,-0.287,1.36,0.296,0.511,-0.488,-0.0404
CGTTAAAGTTCAACTAAGGTAACGTAAAGCACGC,7.01,6.26,4.48,4.01,1.89,4.8,3.71,4.36,1.66,3.27
CCTAGTTCGTCAAGGTCACACACGCTATAGGTAC,4.55,3.92,2.75,4.06,1.33,4.36,2.52,3.46,0.804,2.23
GCTATTAGTCGAAAGGGCAACCGAATGATTCTCG,0.296,0.236,0.214,0.479,-0.262,1.74,2.25,4.04,2.32,3.76
GCGACTGGGGCAAAGCAGGTTACCATCAGGTTGG,0.219,0.0244,-0.624,0.0908,-1.13,1.24,0.987,1.13,-0.557,0.405
CGTCCTAGGTCAATGCTAGGTCAGTGAAAGCATT,3.74,3.83,1.98,2.38,0.076,3.34,1.92,2.52,0.255,1.31
TCTGCTAGGTCAACGATGGGCAGCTAATCTGCTA,3.19,2.29,-0.252,1.2,-0.397,2.94,2.47,3.01,1.85,2.49
GCTATTAGTGGAAAGGGCAACCGAATGATTCTCG,0.118,0.287,-0.215,0.268,-0.406,1.68,1.88,3.6,1.97,3.34
ATCGAAAGGTCGAGGAGAGTATAGAGAAAGGGAA,4.17,3.26,0.202,2.47,0.669,4.24,2.57,2.92,1.38,2.09
GTATCAAGGTGAATAGGTCGTTGATGAGTAGGCG,0.903,1.1,0.272,0.689,0.229,2.65,2.43,2.76,1.16,2.08
TCTCGGAGGACATGAAGGTCAGAGCTTTCCAGAG,0.472,1.08,0.0663,1.15,-0.779,1.77,0.175,1.63,2.55,1.8
